Among the data in PubChem BioAssay (EPA / NIEHS) are outcome and AC50 values, retold here.

Each structure is given as a SMILES string. Calls of active or inactive are those of the source. The calls were made as follows: active = hit-call score of the fitted dose curve at least 0.9, where 1 is the maximum; inactive = score below 0.9.

Read-out in the first test: Thrombomodulin, THBD (gene 7056)
Briefly: BSK_CASM3C_Thrombomodulin: BioMAP Diversity Plus: CASM3C Assay for Thrombomodulin Biomarker Activity (AID 2283051).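 Also: thrombomodulin protein level measured by ELISA 24 h after dosing.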 The conditions noted are these: primary human coronary artery smooth muscle cells; actives raise or lower the signal.
For `CCN(Cc1cccc(S(=O)(=O)O)c1)c1ccc(C(=C2C=CC(=[N+](CC)Cc3cccc(S(=O)(=O)O)c3)C=C2)c2ccccc2S(=O)(=O)[O-])cc1`, the result was inactive.

On to `CCCCOC(=O)CC(CC(=O)OCCCC)(OC(C)=O)C(=O)OCCCC`, for which the result was inactive.

For `CN(C)C(=O)C1(N2CCCCC2)CCN(CC[C@@]2(c3ccc(Cl)c(Cl)c3)CN(C(=O)c3ccccc3)CCO2)CC1`, the concentration at half-maximal activity (AC50) was 34.7 µM (active).

Take `CCCCOC(=O)c1ccc(O)cc1`: the result was inactive.

Consider `O=C1CCC(C2CCCCC2)CC1`, for which the result was inactive.

Consider `CCO[Si](CCCNC(N)=O)(OCC)OCC`, for which the result was inactive.

As for `CCCCCCCCCCCCO`, the outcome was inactive.

In the case of `C[C@]12CC[C@@H]3c4ccc(O)cc4CC[C@H]3[C@@H]1CCC2=O`, the result was inactive.

Consider `CC/C(=C(/CC)c1ccc(O)cc1)c1ccc(O)cc1`, for which the result was inactive.

In the case of `CCCCCc1ccc(N)cc1`, the outcome was inactive.

For the compound `CN1C(=O)CC[C@H]1c1cccnc1`, the result was inactive.

In the case of `O=C(O)Cc1cc(I)c(Oc2ccc(O)c(I)c2)c(I)c1`, the result was inactive.

`CCCCCCCCCCCC[N+](C)(C)C`: the outcome was inactive.

For the compound `CCCCCCCCCC(=O)O`, the outcome was inactive.

On to `Cc1cc(F)ccc1-c1cc(N2CC[C@@H](O)[C@H]2CO)ncc1N(C)C(=O)C(C)(C)c1cc(C(F)(F)F)cc(C(F)(F)F)c1`, for which the result was inactive.

On to `CC(C)(C)c1csc(-c2cc3cc(OCc4ccccc4CC(=O)O)ccc3o2)n1`, for which the result was inactive.

As to `CC(=O)N1CCN(c2ccc(OC[C@H]3CO[C@](Cn4ccnc4)(c4ccc(Cl)cc4Cl)O3)cc2)CC1`, the result was inactive.

For `CN(C)c1ccc(C(=C2C=CC(=[N+](C)C)C=C2)c2ccc(N(C)C)cc2)cc1`, the outcome was inactive.

Regarding `O=C(Nc1ccc(Cl)cc1)Nc1ccc(Cl)c(Cl)c1`, the outcome was inactive.

As for `CCCCCCCCN(C)CCCCCCCC`, the outcome was inactive.

For `c1ccc2ccccc2c1`, the outcome was inactive.

Take `CCCCCCCCCCCO`: the result was inactive.

As to `CC[C@@H]1C[C@H](N(Cc2cc(C(F)(F)F)cc(C(F)(F)F)c2)C(C)=O)c2cc(C(F)(F)F)ccc2N1C(=O)OC(C)C`, the outcome was inactive.

Take `CCCCCCCC[Si](OCC)(OCC)OCC`: the outcome was inactive.

As for `O=C(OCCCCCCOC(=O)c1ccccc1)c1ccccc1`, the AC50 was 15.9 µM (active).

For `COCC(C)OCC(C)OCC(C)O` (stereo not given), the result was inactive.

Take `Cc1oc2c(NC(=O)c3c(Cl)cccc3Cl)cccc2c1C(C)(C)O`: the AC50 was 26.5 µM (active).

With `Clc1cc(Cl)c2c(c1)N=C1CCCCCN1C2`, the outcome was inactive.

For the compound `O=C(O)Cn1c(=O)n(Cc2ccc(Br)cc2F)c(=O)c2ccc(Cl)cc21`, the result was inactive.

Take `Oc1ccccc1`: the outcome was inactive.

For the compound `OC12N=C(c3ccccc3)SC1Cc1cc(Cl)ccc12` (stereo not given), the outcome was inactive.

Turning to `Cc1ccc(C(C)C)cc1`, the result was inactive.

Take `Cc1cn([C@H]2C[C@H](N=[N+]=[N-])[C@@H](CO)O2)c(=O)[nH]c1=O`: the outcome was inactive.

For `NC(=O)c1nc(-c2cccc(-c3cc(F)ccc3OCC(F)(F)C(F)(F)F)c2)n[nH]1`, the outcome was inactive.

In the case of `CCCOC(=O)c1cc(O)c(O)c(O)c1`, the result was inactive.

`O=CCCCC=O`: the concentration at half-maximal activity (AC50) is 31.9 µM (active).

For the compound `COc1cc(C(=O)NC2CCN(C)CC2)ccc1Nc1ncc2c(n1)N(C1CCCC1)CC(F)(F)C(=O)N2C`, the outcome was inactive.

Read-out in the next test: Tissue Factor, F3 (gene 2152)
Briefly: BSK_CASM3C_TissueFactor: BioMAP Diversity Plus: CASM3C Assay for Tissue Factor Biomarker Activity (AID 2283052).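 Also: cell surface tissue factor protein level read by ELISA.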 The conditions noted are these: primary human coronary artery smooth muscle cells; actives raise or lower the signal.
Turning to `CCN(Cc1cccc(S(=O)(=O)O)c1)c1ccc(C(=C2C=CC(=[N+](CC)Cc3cccc(S(=O)(=O)O)c3)C=C2)c2ccccc2S(=O)(=O)[O-])cc1`, the outcome was inactive.

In the case of `CCCCOC(=O)CC(CC(=O)OCCCC)(OC(C)=O)C(=O)OCCCC`, the outcome was inactive.

As to `O=c1c(-c2ccc(O)cc2)coc2cc(O)cc(O)c12`, the outcome was inactive.

Regarding `CN(C)C(=O)C1(N2CCCCC2)CCN(CC[C@@]2(c3ccc(Cl)c(Cl)c3)CN(C(=O)c3ccccc3)CCO2)CC1`, the AC50 was 31 µM (active).

As to `CCCCOC(=O)c1ccc(O)cc1`, the result was inactive.

For `O=C1CCC(C2CCCCC2)CC1`, the outcome was inactive.

For the compound `CCO[Si](CCCNC(N)=O)(OCC)OCC`, the result was inactive.

In the case of `CCCCCCCCCCCCO`, the AC50 was 32.3 µM (active).

Regarding `C[C@]12CC[C@@H]3c4ccc(O)cc4CC[C@H]3[C@@H]1CCC2=O`, the outcome was inactive.

Turning to `CC/C(=C(/CC)c1ccc(O)cc1)c1ccc(O)cc1`, the AC50 was 11 µM (active).

Regarding `CCCCCc1ccc(N)cc1`, the outcome was inactive.

Regarding `CN1C(=O)CC[C@H]1c1cccnc1`, the outcome was inactive.

In the case of `O=C(O)Cc1cc(I)c(Oc2ccc(O)c(I)c2)c(I)c1`, the outcome was inactive.

As for `CCCCCCCCCCCC[N+](C)(C)C`, the concentration at half-maximal activity (AC50) is 4.09 µM (active).

`CCCCCCCCCC(=O)O`: the outcome was inactive.

Turning to `Cc1cc(F)ccc1-c1cc(N2CC[C@@H](O)[C@H]2CO)ncc1N(C)C(=O)C(C)(C)c1cc(C(F)(F)F)cc(C(F)(F)F)c1`, the half-maximal activity concentration (AC50) is 22 µM (active).

Take `CC(C)(C)c1csc(-c2cc3cc(OCc4ccccc4CC(=O)O)ccc3o2)n1`: the outcome was inactive.

`CC(=O)N1CCN(c2ccc(OC[C@H]3CO[C@](Cn4ccnc4)(c4ccc(Cl)cc4Cl)O3)cc2)CC1`: the outcome was inactive.

For the compound `CN(C)c1ccc(C(=C2C=CC(=[N+](C)C)C=C2)c2ccc(N(C)C)cc2)cc1`, the AC50 is 1.49 µM (active).

Consider `O=C(Nc1ccc(Cl)cc1)Nc1ccc(Cl)c(Cl)c1`, for which the AC50 is 9.41 µM (active).

With `CCCCCCCCN(C)CCCCCCCC`, the result was inactive.

On to `c1ccc2ccccc2c1`, for which the outcome was inactive.

For `CCCCCCCCCCCO`, the outcome was inactive.

As to `CC[C@@H]1C[C@H](N(Cc2cc(C(F)(F)F)cc(C(F)(F)F)c2)C(C)=O)c2cc(C(F)(F)F)ccc2N1C(=O)OC(C)C`, the result was inactive.

Regarding `CCCCCCCC[Si](OCC)(OCC)OCC`, the outcome was inactive.

For `O=C(OCCCCCCOC(=O)c1ccccc1)c1ccccc1`, the result was inactive.

Regarding `COCC(C)OCC(C)OCC(C)O` (stereo not given), the result was inactive.

On to `Cc1oc2c(NC(=O)c3c(Cl)cccc3Cl)cccc2c1C(C)(C)O`, for which the concentration at half-maximal activity (AC50) is 29.4 µM (active).

Regarding `Clc1cc(Cl)c2c(c1)N=C1CCCCCN1C2`, the outcome was inactive.

For the compound `O=C(O)Cn1c(=O)n(Cc2ccc(Br)cc2F)c(=O)c2ccc(Cl)cc21`, the result was inactive.

On to `Oc1ccccc1`, for which the outcome was inactive.

With `OC12N=C(c3ccccc3)SC1Cc1cc(Cl)ccc12` (stereo not given), the result was inactive.

With `Cc1ccc(C(C)C)cc1`, the result was inactive.

As for `Cc1cn([C@H]2C[C@H](N=[N+]=[N-])[C@@H](CO)O2)c(=O)[nH]c1=O`, the outcome was inactive.

Regarding `NC(=O)c1nc(-c2cccc(-c3cc(F)ccc3OCC(F)(F)C(F)(F)F)c2)n[nH]1`, the outcome was inactive.

Take `CCCOC(=O)c1cc(O)c(O)c(O)c1`: the outcome was inactive.

As to `O=CCCCC=O`, the outcome was inactive.

For `COc1cc(C(=O)NC2CCN(C)CC2)ccc1Nc1ncc2c(n1)N(C1CCCC1)CC(F)(F)C(=O)N2C`, the concentration at half-maximal activity (AC50) was 14.2 µM (active).
